Data published in the supplement of paper PMC6555819.

Key:
Test in all cases: PBM binding z-score (relative to random genomic background probes); higher = stronger binding; sequences stand for … in GC…GCGATTGACAGCGTAGAATGAAGG
[1] = tested on: PPARg:RXRa DBDmut IVT, anti-RXR (DBD mutation: RXRa K156A/R161A, NR concentration 270 nM, RXRa partner concentration 90 nM)
How it was run: (§1)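 Probes were double-stranded and carried 34-nt variable regions with direct-repeat seeds, single-nucleotide variants, half-site ablations and random human genomic background sequences, printed on custom Agilent 4×180K protein-binding microarrays. Arrays were incubated 1 h with ligand-free nuclear receptor dimers in PBS pH 7.4, 2% milk, 0.02% Triton X-100, 1 mM DTT, 0.2 mg/mL BSA and 0.4 mg/ml salmon testes DNA. Antibodies against each partner (one per run) detected binding, and scanned fluorescence was regression-normalized. Binding z-scores use the random background probes as reference.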

[2] = tested on: PPARg:RXRa IVT, anti-PPARg (NR concentration 270 nM, RXRa partner concentration 90 nM)
How it was run: as §1

[3] = tested on: PPARg DBDmut:RXRa IVT, anti-PPARg (DBD mutation: PPARg1 K132A/R137A, NR concentration 270 nM, RXRa partner concentration 90 nM)
How it was run: as §1

[4] = tested on: PPARg DBDmut IVT, anti-PPARg (DBD mutation: PPARg1 K132A/R137A, NR concentration 270 nM)
How it was run: as §1

[5] = tested on: PPARg homodimer (NR concentration 180 nM)
How it was run: as §1

[6] = tested on: PXR:RXRa (NR concentration 270 nM, RXRa partner concentration 90 nM)
How it was run: as §1

[7] = tested on: PXR homodimer (NR concentration 270 nM)
How it was run: as §1

[8] = tested on: RARa:RXR (NR concentration 270 nM, RXRa partner concentration 90 nM)
How it was run: as §1

[9] = tested on: RARa homodimer (NR concentration 270 nM)
How it was run: as §1

[10] = tested on: RARb:RXRa (NR concentration 270 nM, RXRa partner concentration 90 nM)
How it was run: as §1

[11] = tested on: RARb homodimer (NR concentration 270 nM)
How it was run: as §1

[12] = tested on: RARg:RXRa (NR concentration 270 nM, RXRa partner concentration 90 nM)
How it was run: as §1

[13] = tested on: RARg homodimer (NR concentration 270 nM)
How it was run: as §1

[14] = tested on: RXRa DBDmut IVT, anti-RXR (DBD mutation: RXRa K156A/R161A, NR concentration 90 nM)
How it was run: as §1

[15] = tested on: RXRa homodimer (NR concentration 180 nM)
How it was run: as §1

[16] = tested on: THRa:RXRa (NR concentration 90 nM, RXRa partner concentration 90 nM)
How it was run: as §1

[17] = tested on: THRa homodimer (NR concentration 90 nM)
How it was run: as §1

[18] = tested on: VDR homodimer (NR concentration 270 nM)
How it was run: as §1

Sequence	PBM binding z-score [1]	PBM binding z-score [2]	PBM binding z-score [3]	PBM binding z-score [4]	PBM binding z-score [5]	PBM binding z-score [6]	PBM binding z-score [7]	PBM binding z-score [8]	PBM binding z-score [9]	PBM binding z-score [10]	PBM binding z-score [11]	PBM binding z-score [12]	PBM binding z-score [13]	PBM binding z-score [14]	PBM binding z-score [15]	PBM binding z-score [16]	PBM binding z-score [17]	PBM binding z-score [18]
ATCGAAATGTCGAAGGTGAGTATACCCACCCGAA	-1.11	0.391	0.818	0.244	-0.161	-0.253	-0.511	0.116	-0.269	0.495	-0.167	0.233	0.587	-0.753	0.434	-0.023	-0.43	-0.0115
CGAACTAGGTCATCCAGGACAGCGAATACATTGA	8.26	8.15	1.97	1.48	1.78	1.78	1.09	2.33	-0.0811	3.81	3	3.97	4.81	2.19	2.73	3.84	2.24	1.93
ATCTCTAGGTAAAAGTACAGTGAATCCCGAGGAT	1.64	1.67	1.14	1.43	0.118	-0.149	0.313	-0.057	1.08	0.298	-0.337	0.567	0.702	-0.00884	0.199	0.284	0.0784	0.123
CCTGGTAGGTCATGGTCAGCTAATCTACAGTATG	4.25	5.18	0.295	0.552	1.94	2.02	-0.0799	2.83	0.611	3.81	3.07	4.23	4.8	0.728	3.62	2.22	0.615	0.706
AATACAGGGTTACTAGGCCAGAGTAGGTACGAAT	2.82	4.59	1.84	1.12	1.19	0.457	0.173	0.852	0.718	1.38	0.925	1.24	0.893	0.264	1.57	1.07	0.206	0.675
CGTCCACGGTCAGAGAGGTCAGTGAATGCCGAGT	0.449	1.17	-1.02	-1.36	2.07	3.13	2.89	2.83	0.503	3.95	4.32	3.6	4.74	0.914	2.75	2.54	0.458	2.11
AGAAGGAGGTTATACGTAGATCAGGGAAGAAAGT	2.41	1.24	2.08	0.617	1.18	1	1.06	0.963	1.33	1.34	1.26	1.3	1.11	0.234	1.59	1.28	0.665	0.752
ATCGAAAGGTCGGAGGTGAGTATACCCACCCGAA	-0.278	1.78	1.11	0.559	1.66	1.87	0.241	2.79	0.0274	3.28	2.03	3.26	3	0.388	3.28	1.77	-0.0288	0.152
CGAACGAGGGCAAGAGTTGATAGCAAATGCCGAT	3.38	2.22	0.196	-0.307	0.163	0.404	-0.197	0.316	-0.216	2.38	1.44	1.67	1.85	1.89	1.1	0.79	-0.443	1.07
CCTACTGGGCCACCAAAGGTCATTGATTCAGTGA	5.36	5.74	1.31	0.0425	4.38	5.69	2.75	6.23	2.56	4	4.49	4.61	4.52	0.43	5.36	3.67	0.763	2.66
TCTCTGAGGACACGAAAGGTCAGAGCTCGACATC	1.67	2.12	0.453	1.37	2.33	4.09	0.562	4.33	0.907	4.2	4.78	4.77	5.31	1.55	3.99	4.45	4.15	1.21
TCTTGTAGATGAATAGAGGTTAAGAAAGTGCGCT	2.5	1.18	0.58	0.95	0.765	3.01	0.505	1.86	1.12	1.01	1.19	0.961	0.531	1.66	1.68	1.72	0.0374	0.264
TTGCCTAGGTCAGATCGGGCCAGTATACGCTATA	0.589	1.07	-1.83	-1.18	0.162	1.47	-0.653	1.46	-0.953	3.07	2.16	2.77	3.6	0.0965	1.51	3.9	-0.108	-0.389
GATACAGCGTCAAGGCCAGAGTACGCGTATTGAT	-0.697	-0.358	-0.853	-0.941	-0.474	-0.434	-0.406	-0.6	-0.441	0.0727	-0.276	-0.245	0.129	-0.11	-0.253	-0.179	-0.406	0.0516
ACAGACAGGTGATGAAGTTAACTCAGGCTATCAT	-0.14	0.266	0.864	0.239	0.153	0.166	0.125	0.133	0.502	-0.00565	0.22	-0.00666	0.328	-0.128	0.00488	1.38	-0.0538	0.197
TCATATAGGCAAAAGGTGAAAGTCGGTGTGGTAA	3.66	3.79	0.358	-0.517	1.39	1.27	0.0545	1.81	0.897	1.81	1.81	1.45	0.567	1.45	2.12	1.24	0.0725	0.163
ATAGGTAGGTTATCGGGTCATTCAGTTTGCGCAT	4.9	5.09	1.49	1.46	2.74	3.9	7.44	3.76	2.57	2.62	3.33	3.46	2.72	1.53	3.29	3.41	3.2	4.02
AATAGAGGGTCACTAGGCCAGAGTAGGTACGAAT	3.57	5.33	0.782	0.194	1.04	1.95	-0.034	2.89	0.102	3.69	3.01	4.11	4.52	1.93	4.2	1.99	0.353	1.1
GATACAGGGTCAAGGCCCGAGTACGCGTATTGAT	2.09	3.66	0.597	-0.396	1.27	3.48	0.163	4.6	0.3	4.31	3.19	5.42	5	2.42	5.69	3.47	0.807	2.35
CCGACTGGGGCAGAAAGCTTACCATACCATCCGG	1.49	0.739	-1.01	-2.56	-0.236	-0.856	-0.585	-1.22	-0.188	-0.092	-0.46	-0.395	-0.221	-0.744	-0.422	-0.808	-0.889	-0.719
ACCAGCAGGCCAAGTTTGGGTCACTCAAACAAAG	-0.512	0.814	-0.754	-1.36	0.25	0.747	-0.419	1.27	-0.97	1.89	2.33	2.44	1.51	-0.217	0.731	2.61	0.952	0.435
AGAATGAAGTTATTAAGATCAGGGAATTGCGGTC	-0.0627	-0.0866	0.409	0.313	0.538	-0.219	0.044	0.183	0.224	-0.286	-0.379	-0.168	-0.0523	-0.232	0.116	-0.108	-0.315	-0.263
TAGCCTAGGTCATTCAGGGGCCAGGATAGAAAGC	1.12	2.85	0.258	-0.519	1.31	2.26	-0.068	3.5	-0.579	3.97	3.18	6.27	4.6	1.8	2.86	3.57	0.667	1.6
TCTAGCAGGCCAGAGGGTAACTCAAGAGGTACGG	0.667	0.376	-0.698	-0.379	0.0885	-0.174	-0.643	-0.0159	-0.296	0.332	0.228	0.127	0.174	-0.0485	0.497	-0.104	-0.765	-0.49
CCTACTGGGCTATCAGGTCATTGATATCAACGTT	3.17	4.19	0.0312	-0.392	0.841	1.33	0.575	1.41	0.294	1.55	2.18	1.56	1.35	0.092	0.965	3.1	2.44	1.01
TCTAGTTGGTCGAAGGTCACACACTCGAAATGCG	1.87	3.68	1.01	1.13	3.06	3.66	1.06	4.17	1.25	3.51	3.99	4.39	3.86	1.37	4.15	3.07	1.83	1.97
ACTAGTTGGTCAGCTGAGCTCACACACAATTCGG	0.771	0.632	0.319	0.574	-0.1	-0.455	-0.49	-0.357	-0.333	0.363	0.0845	-0.0715	0.577	0.194	-0.234	0.0887	-0.346	-0.289
GCTTACGGGTCAAAGGTTATTGCATGAATAGAAT	4.96	5.79	2.15	2.94	3.22	6.21	0.728	8.16	1	4.49	3.23	6.79	4.49	2.83	9.29	3.78	0.27	1.81
ATCTCTAGGTAAGACTCAGTTCAGTGACGAACGC	2.2	1.36	0.803	0.863	0.854	1.11	2.01	0.642	1.18	0.528	0.735	0.464	0.443	0.676	0.364	0.824	0.878	1.74
